This note sets out measurements from PubChem BioAssay AID1578 (Sanford-Burnham Center for Chemical Genomics, 2009).

Several values for one entry are separate records, joined by “and”; a condition that tells them apart may be missing. Equal entries are not always repeated. Screen size: about 290,000 compounds; about 3,000 (1%) were called active. Cut-off read from the data, not from the text of the source: active = inhibition mostly above about 36% (no sharp cut-off); inactive = mostly below about 34%. What follows is part of a selection rich in actives, with near analogues and random picks from the rest.

The nature of this assay: inhibition of NOD1-driven NF-kB reporter – cell-based, luminescence, uHTS, primary screen (AID 1578).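 Note: HEK-293T reporter cells stimulated with the NOD1 agonist gamma-tri-DAP.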 The note with it: NOD1-driven NF-kB luciferase reporter cells, at 4 µM, hits give high values. In general terms: In a reporter assay the amount or activity of a reporter protein is the signal.
The inhibition is the drop in the measured response relative to a control, in per cent. Consider `Cc1c(C(=O)NCCSCc2cccc(C(F)(F)F)c2)cnn1-c1ccc(F)cc1`, for which the inhibition is -3.5% (inactive).
Next, `COc1ccc2c(C)nc(Nc3nc(C)c(C)c(=O)[nH]3)nc2c1`: 80.7% (active).
Next, `O=C(CCNC(=O)N1CCn2c1nc1ccccc12)NCc1ccc(Cl)cc1`: -26.9% (inactive).
Take `COc1ccc(-c2nnc(SC(=O)N3c4ccccc4Sc4ccccc43)o2)cc1`: the inhibition is 65.2% (active).
Next, `CCN(CC)S(=O)(=O)c1ccc(OC)c(NC(=O)CC2CCCC2)c1`: -26.7% (inactive); `CCOC(=O)NC(=O)/C(N=Nc1cc(C)cc(C)c1)=C(\C)O`: -20.5% (inactive); `COc1ccc(CCNC(=O)c2ccccc2NC(=O)C2=C(C)OCCS2)c(OC)c1`: 51.1% (active).
For the molecule `O=c1oc2ccccc2c(O)c1Cc1cc(Cl)c2cccnc2c1O`, the inhibition was 62.6% (active).
Next, `O=C(N/N=C/c1ccccn1)c1cccc([N+](=O)[O-])c1`: 20% (inactive).
Next, `Oc1ccccc1N=Cc1c(O)ccc2oc3c(c12)CCCC3`: -2.1% (inactive); `CCCN=C(C)c1c(-c2ccccc2)[nH]n(-c2nc3ccccc3s2)c1=O`: 7.3% (inactive); `C[C@@H]1C=C(C(=O)NCc2ccccc2)O[C@H](OCc2ccc(CO)cc2)C1`: -6.2% (inactive).
Next, `CN1CCN(c2ncnc3sc(-c4ccccc4)cc23)CC1`: 32% (inactive).
`CCc1nnc(NC(=O)c2nn(-c3ccccc3)nc2C)s1`: the inhibition is -6.6% (inactive).
Consider `COC(=O)C(Cc1ccccc1)NC(=O)c1cccc(S(=O)(=O)N(C)C)c1` (configuration not stated), for which the inhibition is -41.3% (inactive).
`CC(C)C(=O)Nc1cccc(C(=O)Nc2ccccc2C(=O)O)c1`: the inhibition is -0.4% (inactive).
The same measure for `COc1ccc(-n2cc(CNC3CCC(O)CC3)c(-c3cccc(F)c3)n2)cc1` (configuration not stated): 51.1% (active); for `COc1ccc(NC(=O)CN(c2ccc(OC)cc2)S(=O)(=O)c2c(C)nn(C)c2C)cc1`: -15.1% (inactive).
The same measure for `CCc1nnc(NC(=O)CCC(=O)NC2CCCc3ccccc32)s1` (configuration not stated): -15.7% (inactive); for `O=C(Nc1cccc(NC(=O)c2cncc(Br)c2)c1)c1cncc(Br)c1`: -16.9% (inactive); for `O=C(Nc1ccc(N2CCCCC2)cc1)c1cccnc1Cl`: -28% (inactive).
The same measure for `C(=N\Nc1ccc2ccccc2n1)/c1ccc2c(c1)OCCO2`: 71.8% (active); for `Cc1cc(C)c(NC(=S)N(CCCN2CCN(C)CC2)Cc2cccs2)c(C)c1`: -25.1% (inactive).
For the molecule `CNC(=S)Nc1cc(S(=O)(=O)Nc2cc(Cl)ccc2Cl)ccc1N1CCCC1`, the inhibition is 2.1% (inactive).
Consider `O=C(Oc1ccc(Br)cc1C(=S)N1CCOCC1)c1ccc(F)cc1`, for which the inhibition was -9.9% (inactive).
With `COC(CNC(=O)c1cn(C)c2ccc(S(=O)(=O)N(C)C3CCCCC3)cc2c1=O)OC`, the inhibition is -18.2% (inactive).
Turning to `COc1ccc(S(=O)(=O)N2CCCOC2CNC(=O)C(=O)NCCc2ccco2)cc1OC` (configuration not stated), the inhibition was -2.3% (inactive).
As for `O=C(Nc1ccc(S(=O)(=O)Nc2nccs2)cc1)c1ccc(F)cc1`, the inhibition was -13.9% (inactive).
For the molecule `O=C1c2cccnc2C(=O)N1c1cccc(-c2nc3ccccc3o2)c1`, the inhibition was -23.4% (inactive).
Next, `C=CCOc1cccc(C(=O)/C=C2/C(=O)Nc3ccccc32)c1`: -3.7% (inactive); `Nc1ncc2c(n1)-c1cc(Cl)ccc1SC2`: -6.1% (inactive); `Cc1ccc(CC2S/C(=N/c3ccccn3)NC2=O)cc1` (configuration not stated): 17% (inactive).
Next, `O=C(Cn1nnc(-c2ccc3c(c2)OCO3)n1)NCc1ccccc1`: 4.7% (inactive); `COc1cc(CNc2cccc(C(=O)O)c2)cc(Br)c1OCC(=O)NC(C)(C)C`: 94.3% (active); `CC(=O)N/C(=C/c1ccccc1)C(=O)N1CCCCC1`: -19.2% (inactive).
`NNC(=O)CSc1cccc2cccnc12`: the inhibition is -24.8% (inactive).
Next, `Cn1ncc2c(NNC(=O)c3ccc(O)cc3)ncnc21`: -28% (inactive); `Cc1nc2c(ccc3nc(NC(=O)C4CC4)sc32)s1`: 69% (active); `CCn1c(=N)n(CC(=O)C(C)(C)C)c2ccccc21`: 1.2% (inactive).
As to `COC(=O)c1ccc(N2CCN(S(=O)(=O)c3ccccc3)CC2)c([N+](=O)[O-])c1`, the inhibition was -18.3% (inactive).
On to `Cc1nc([N+](=O)[O-])cn1CC(O)c1ccc(-c2ccccc2)cc1` (configuration not stated), for which the inhibition is -8.6% (inactive).
Consider `CC(C)Cn1c(N)c(C(=O)COC(=O)C2CCCCC2)c(=O)n(C)c1=O`, for which the inhibition is 0.4% (inactive).
Next, `COc1ccc(NC(=O)Nc2nnc(-c3cccs3)s2)cc1`: -3% (inactive); `O=C(CNS(=O)(=O)c1cccc2nsnc12)NC1CCCCC1`: -5.2% (inactive).
Take `O=c1c2ccccc2nc2n1CCS2`: the inhibition is -2.5% (inactive).
The same measure for `CCOC(=O)c1ccc(N2C(=O)C(C)=C(C)C2=O)cc1`: -37.3% (inactive); for `Cc1noc(C)c1S(=O)(=O)N1CCCC(C(=O)NCCc2ccccc2)C1` (configuration not stated): -28.4% (inactive).
As to `CCNC(=S)N/N=C(\C)c1ccc2ccccc2c1OC(F)F`, the inhibition was -20.3% (inactive).
The same measure for `Cc1cccc(-n2c(SCc3cc(=O)n4c(C)cccc4n3)nc3[nH]ncc3c2=O)c1`: -6.2% (inactive); for `Cc1n[nH]c(C)c1CCCCOc1ccc([N+](=O)[O-])cc1`: -1.4% (inactive).
Take `Clc1ccccc1OCCCOc1cccc2cccnc12`: the inhibition is -0.6% (inactive).
Next, `COc1ccc(C(=O)/C(C#N)=N/Nc2ccc([N+](=O)[O-])cc2)cc1`: 82.5% (active).
`COc1ccc(N2CCN(C(=O)C3CCN(S(=O)(=O)c4c(C)noc4/C=C/N(C)C)CC3)CC2)cc1`: the inhibition is -9.1% (inactive).
In the case of `O=C(O)CCc1cc(I)c(Oc2ccc(O)c(I)c2)c(I)c1`, the inhibition was 51.7% (active).
For the molecule `COc1ccc2nc(NC(=O)c3cccs3)sc2c1`, the inhibition was -15.7% (inactive).
`COCCCNc1ncnc2c1[nH]c1ccccc12`: the inhibition was -16.9% (inactive).
For `O=c1[nH]c(C2CCN(S(=O)(=O)c3ccc(C(F)(F)F)cc3)CC2)nc2c1nnn2Cc1ccccc1`, the inhibition is -8.3% (inactive).
Turning to `Cn1ccs/c1=N\C(=O)Nc1ccccc1`, the inhibition was -7.2% (inactive).
Next, `CC(/C=C\c1cccnc1)=C/C(=O)O`: -5.6% (inactive) and -22.2% (inactive); `CCOc1cc(/C=C2\C(=O)ON=C2c2ccccc2)cc(Br)c1O`: 39.5% (active); `CN(C1=C(NC(=O)c2ccccc2)C(=O)c2ccccc2C1=O)C1CCS(=O)(=O)C1` (configuration not stated): -26.1% (inactive).
Next, `Cc1ccc(C(=O)Nc2nc(-c3ccccc3)c(-c3ccccc3)o2)cc1`: 35.6% (inactive).
